Test results: PubChem BioAssay (EPA / NIEHS)
Records with an inconclusive call do not appear. Where a structure was tested more than once in an assay, its records may differ in their call. Calls of active or inactive are those of the source. Rule for the calls: active = hit-call score of the fitted dose curve at least 0.9, where 1 is the maximum; inconclusive = response in the unintended direction; inactive = score below 0.9.

Tests used:
[1] = target: Cellular tumor antigen p53 (Homo sapiens) (UniProt P04637); experiment: TOX21_p53_BLA_p2_ratio: Tox21 HCT-116 p53 Agonism Beta-lactamase Assay, Ratio, Phase 2 (AID 2283592)
Sequence of Cellular tumor antigen p53 (Homo sapiens) (P04637 whole entry, looked up): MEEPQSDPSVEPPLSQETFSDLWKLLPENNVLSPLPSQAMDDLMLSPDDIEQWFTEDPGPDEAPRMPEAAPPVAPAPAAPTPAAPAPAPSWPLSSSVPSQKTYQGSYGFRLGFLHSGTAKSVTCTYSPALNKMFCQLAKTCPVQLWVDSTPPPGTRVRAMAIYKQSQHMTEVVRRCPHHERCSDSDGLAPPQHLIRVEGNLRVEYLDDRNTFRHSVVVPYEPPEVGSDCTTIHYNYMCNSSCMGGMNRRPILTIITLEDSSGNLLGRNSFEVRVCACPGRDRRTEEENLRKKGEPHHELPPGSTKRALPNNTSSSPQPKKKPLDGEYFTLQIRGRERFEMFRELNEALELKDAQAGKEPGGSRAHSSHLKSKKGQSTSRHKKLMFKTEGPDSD
Procedure, shortened: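 DMSO-normalized, positive-direction endpoint derived from the 460 nm/530 nm FRET ratio in HCT116 p53 beta-lactamase reporter cells exposed 16 h at 37C and loaded with CCF4-AM for 2 h.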

[2] = TOX21_p53_BLA_p3_viability: Viability Assessment in the Tox21 HCT-116 p53 Agonism Beta-lactamase Assay, Phase 3 (AID 2283593);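 note: cells exposed to compound for 16 h before reading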
Procedure, shortened: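 HCT-116 cells (4000/well) rested 5 h at 37C, then got DMSO compounds by pin tool (217-fold dilution) for 16 h at 37C, 5% CO2. After the bla read, CellTiter-Glo was added and luminescence read at 30 min, room temperature.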

[3] = target: Cellular tumor antigen p53 (Homo sapiens) (UniProt P04637); experiment: TOX21_p53_BLA_p3_ratio: Tox21 HCT-116 p53 Agonism Beta-lactamase Assay, Ratio, Phase 3 (AID 2283596)
Procedure, shortened: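 Cells were seeded at 4000/well, rested 5 h at 37C, then dosed with DMSO compound solutions (217-fold dilution) for 16 h. CCF4-AM substrate was loaded for 2 h at room temperature, and the 460/530 nm emission ratio was fitted for gain of signal versus DMSO.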

[4] = TOX21_p53_BLA_p4_viability: Viability Assessment in the Tox21 HCT-116 p53 Agonism Beta-lactamase Assay, Phase 4 (AID 2283597);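 note: hits lower the luminescence signal meaning cytotoxicity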
Procedure, shortened: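 In this multiplexed secondary endpoint, HCT116 cells (4000 per well, compound at 5 h, 16 h treatment) received CellTiter-Glo after the beta-lactamase read. Luminescence after 30 min RT reflects ATP, and falling signal marks cytotoxicity.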

[5] = target: Cellular tumor antigen p53 (Homo sapiens) (UniProt P04637); experiment: TOX21_p53_BLA_p5_ratio: Tox21 HCT-116 p53 Agonism Beta-lactamase Assay, Ratio, Phase 5 (AID 2283599)
Procedure, shortened: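 HCT-116 cells carrying a p53-inducible beta-lactamase reporter were seeded at 4000 cells/well and dosed after 5 h with compound in DMSO (217-fold dilution). After 16 h at 37C, CCF4-AM substrate was added for 2 h, and the 460/530 nm emission ratio was scored as gain-of-signal versus DMSO.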

[6] = TOX21_p53_BLA_p5_viability: Viability Assessment in the Tox21 HCT-116 p53 Agonism Beta-lactamase Assay, Phase 5 (AID 2283600)
Procedure, shortened: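 Here cell health was gauged by ATP levels in wells holding 4000 cells, each treated 16 h with DMSO-delivered compounds at 217-fold dilution; reduced luminescence marked toxicity.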

[7] = target: Cellular tumor antigen p53 (Homo sapiens) (UniProt P04637); experiment: TOX21_p53_BLA_p4_ratio: Tox21 HCT-116 p53 Agonism Beta-lactamase Assay, Ratio, Phase 4 (AID 2283601)
Procedure, shortened: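 HCT116 cells carrying an inducible beta-lactamase reporter were plated at 4000 cells/well, rested 5 h, then exposed to compounds in DMSO (217-fold dilution) for 16 h at 37C. CCF4-AM substrate was loaded 2 h at room temperature; 460/530 nm emission ratio scored gain-of-signal versus DMSO.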

Measured: AC50

CSSc1ccoc1C
inactive: [1] | [2]
active: [3] 40.4 µM

Nc1nnnn1-c1ccccc1
not listed: [7]
inactive: all other assays above

O=C1NCCN1
inactive: [1] | [2] | [3] | [4]

Nc1ccc(S(=O)(=O)O)cc1
inactive: [1] | [2] | [3]

CCCCOc1cc(C(=O)OCCN(CC)CC)ccc1N
not listed: [6] | [7]
inactive: all other assays above

Nc1ccn([C@@H]2O[C@H](CO)[C@@H](O)C2(F)F)c(=O)n1
inactive: [2] | [4] | [6]
active: [1] 0.176 µM | [3] 0.181 µM | [5] 0.26 µM | [7] 0.188 µM

CC(=O)Nc1ccc(S(=O)(=O)Nc2ccc([N+](=O)[O-])cc2)cc1
not listed: [6] | [7]
inactive: all other assays above

CCN(CC)C(=O)Nc1ccc(OCC(O)CNC(C)(C)C)c(C(C)=O)c1 (stereo not given)
inactive: [1] | [2] | [3]

Cc1c(N)cccc1Cl
not listed: [7]
inactive: all other assays above

CC(=O)O[Si](C)(OC(C)=O)OC(C)=O
not listed: [6] | [7]
inactive: all other assays above

CCCCNC1CC(C)(C)NC(C)(C)C1
not listed: [6] | [7]
inactive: all other assays above

CCCCOC(=O)c1ccc(N)cc1
inactive: all assays above

O=C(O)Cc1ccc(-c2ccccc2)cc1
inactive: all assays above

CCC1OC(=O)C[C@@H](O)[C@H](C)[C@@H](O[C@@H]2O[C@H](C)C[C@H](N(C)C)[C@H]2O)[C@@H](CC=O)C[C@@H](C)C(=O)/C=C/[C@]2(C)OC2C1C (stereo not given in full)
active: [5] 35 µM | [7] 27.1 µM
inactive: [1] | [2] | [3] | [4] | [5] | [7]

NCC[C@H](O)C(=O)N[C@@H]1C[C@H](N)[C@@H](O[C@H]2O[C@H](CN)[C@@H](O)[C@H](O)[C@H]2O)[C@H](O)[C@H]1O[C@H]1O[C@H](CO)[C@@H](O)[C@H](N)[C@H]1O
not listed: [7]
inactive: all other assays above

CC1=NS(=O)(=O)c2cc(Cl)ccc2N1
not listed: [6] | [7]
inactive: all other assays above

CO[C@@H]1[C@@H](O[C@@H]2O[C@H](C)[C@@H](O[C@H]3C[C@](C)(O)[C@@H](O)[C@H](C)O3)[C@H](N(C)C)[C@H]2O)[C@H](CC=O)C[C@@H](C)[C@H](O[C@H]2CC[C@H](N(C)C)[C@@H](C)O2)/C=C\C=C\C[C@@H](C)OC(=O)C[C@H]1O
not listed: [6] | [7]
inactive: all other assays above

COc1ccc2c(=O)c(C)c(-c3ccccc3)oc2c1CN(C)C
not listed: [6] | [7]
inactive: all other assays above

C[C@H](O)[C@H](O)[C@H]1CNc2nc(N)[nH]c(=O)c2N1
inactive: all assays above

CC(C)[C@H](N)C(=O)OCC(CO)OCn1cnc2c(=O)[nH]c(N)nc21 (stereo not given in full)
not listed: [7]
inactive: all other assays above

CCCCN1CCCC[C@H]1C(=O)Nc1c(C)cccc1C
not listed: [7]
inactive: all other assays above

Cc1cccn2c(=O)c(-c3nnn[nH]3)cnc12
not listed: [7]
inactive: all other assays above

O=C(O)CN1C(=O)c2cccc3cccc(c23)C1=O
not listed: [6] | [7]
inactive: all other assays above

CC(C)[C@@H](C)/C=C/[C@@H](C)[C@H]1CC[C@H]2/C(=C/C=C3\C[C@@H](O)CC[C@@H]3C)CCC[C@]12C
inactive: [1] | [2] | [3] | [4]

COC(=O)CCCCC(=O)O
inactive: [1] | [2] | [3]

[O-][n+]1cccc(CO)c1
not listed: [6] | [7]
inactive: all other assays above

Cc1cccc(C)c1Nc1ncccc1C(=O)O
active: [1] 43.8 µM
inactive: all other assays above

CC(C)c1ccc2sc3ccccc3c(=O)c2c1
active: [4] 72.8 µM
inactive: all other assays above

Cc1cc(/C=C/c2ccc3cc(N(C)C)ccc3[n+]2C)c(C)n1-c1ccccc1
active: [1] 13.4 µM | [3] 16.1 µM | [4] 16.6 µM | [5] 15.8 µM | [7] 20.1 µM
inactive: [2] | [6]

COc1cc2c(cc1N)oc1ccccc12
active: [7] 66.1 µM
inactive: all other assays above
